Source: PubChem BioAssay (several laboratories)
Most compounds without a hit are left out; they make up all but 32% or so of the library.
CYP2C9 activ = activators of human CYP2C9. 96,000 tested, 1.4% active. P11712. activation factor at 5 µM. recombinant CYP2C9, luciferin-H conversion, luminescence; active compounds read high; factor 1 = untreated enzyme, 0 = blocked;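 active = activation factor of 2 or more for CYP2C9 at a 5 µM dose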;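 note: 0 = sulfaphenazole-blocked wells and 1 = vehicle-only wells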
Target sequence (P11712 whole entry, looked up): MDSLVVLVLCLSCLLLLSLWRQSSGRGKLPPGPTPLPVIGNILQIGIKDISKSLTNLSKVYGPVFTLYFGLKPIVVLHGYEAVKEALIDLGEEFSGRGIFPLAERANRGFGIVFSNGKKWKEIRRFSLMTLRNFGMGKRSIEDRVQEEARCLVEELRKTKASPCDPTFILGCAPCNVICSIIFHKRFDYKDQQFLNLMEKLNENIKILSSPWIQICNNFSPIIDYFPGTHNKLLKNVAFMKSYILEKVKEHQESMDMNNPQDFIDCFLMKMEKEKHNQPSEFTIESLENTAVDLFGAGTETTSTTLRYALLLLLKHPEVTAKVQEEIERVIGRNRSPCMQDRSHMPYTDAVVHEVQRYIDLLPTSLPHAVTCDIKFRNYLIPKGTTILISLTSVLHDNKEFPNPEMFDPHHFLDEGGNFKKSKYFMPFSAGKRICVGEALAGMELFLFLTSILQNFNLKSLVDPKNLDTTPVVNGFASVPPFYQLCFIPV
CYP2C19 inhib = blocks human cytochrome P450 2C19; CYP2C19 Supersomes, luciferin-H EGE luminescence, 30 min; inhibition, % at 5 µM; 96,000 tested, 21% active;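 active = CYP2C19 inhibition above a set limit at 5 µM in the primary screen, cut at about 50% in these data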;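 note: plate controls were negative control wells for no effect and 2.5 mM tranylcypromine positive control for full effect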
PostGolgi ctrl = growth of the yeast control strain, post-Golgi counter-screen | 98,000 tested, 5% active | inhibition, % at 10 µM | AID 738 | efflux-deficient yeast background strain, growth absorbance A615, 16 h
PostGolgi yeast = growth inhibition of a yeast mutant, post-Golgi transport screen; post-Golgi transport phenotypic cell assay; inhibition, % at 10 µM; 98,000 tested, 0.9% active;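 note: yeast cells grown in 1536-well plates; yeast grown about 18 h at 30C before absorbance read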
CYP2C9 inh = blocks human cytochrome P450 2C9; AID 777; inhibition, % at 5 µM; CYP2C9 Supersomes, luciferin-H conversion, luminescence; 96,000 tested, 20% active; P11712;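 active = blocking of liver enzyme CYP2C9 beyond about 50% at 5 µM, limit read from the data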
CYP2C19 act = increases human CYP2C19 enzyme activity | P33261 | 96,000 tested, under 10 active | recombinant CYP2C19, luciferin-H EGE luminescence; active compounds read high; 0 = fully inhibited enzyme, 1 = untreated enzyme | activation factor at 5 µM;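 active = activation factor of at least 2 at 5 µM in the primary screen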;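 note: 0 = wells with 2.5 mM tranylcypromine and 1 = vehicle-only wells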
* = called active by the depositor; . = no result given. Cut-off read from the data, not from the text of the source, unless noted: active = inhibition above about 30%; inactive = the rest.

SMILES	CYP2C9 activ	CYP2C19 inhib	PostGolgi ctrl	PostGolgi yeast	CYP2C9 inh	CYP2C19 act
O=C(c1ccc(C#CC2(O)CCCCC2)cc1)N1CCOCC1	1.1	5.8	14.5	0.0	-8.7	0.9
C/C(N)=C(/C#N)C(=O)COC(=O)CC1CCCC1	0.6	88.5*	.	.	41.2	0.1
CC(C)(C)c1cc(C(=O)N2CCN(c3ncccn3)CC2)ccn1	0.9	11.3	10.9	-14.7	9.8	0.9
COCCSc1nnc(NC(=O)CSCc2ccccc2)s1	0.4	28.2	2.7	-9.3	59.0*	0.7
C=CCNC(=O)c1ccc2nc(-c3ccccc3)c(-c3ccccc3)nc2c1	0.5	7.3	35.9*	8.3	49.6	0.9
c1ccc(C(c2ccccc2)N2CCN(c3ccc4ccccc4n3)CC2)cc1	0.8	-10.5	12.9	10.0	23.2	1.1
O=C(c1ccc(-c2ccccc2)cc1)N1CCCC1	0.9	7.4	-2.7	-4.5	8.5	0.9
O=S(=O)(c1ccc2nc(COc3ccc(Cl)cc3Cl)[nH]c2c1)N1CCOCC1	0.4	50.7*	16.5	4.5	57.8*	0.5
NC(=O)c1cnn2c1NC(c1ccc(F)cc1)CC2C(F)(F)F (stereo not drawn)	0.5	61.6*	6.8	6.1	54.5*	0.4
COc1ccc(S(=O)(=O)N2CCOCC2)c(Cl)c1Cl	4*	70.2*	30.2*	-1.4	-304.2	0.3
c1coc(CN(Cc2cccs2)Cc2nnnn2C2CCCCC2)c1	.	.	24.9	-3.7	.	.
CN1CCN(CCNC(=O)c2cc3c(=O)n(C)c4ccccc4c3n2C)CC1	0.9	8.9	17.0	-1.4	5.2	0.9
CCOC(=O)c1c(NC(=O)CSc2nnc(-c3ccco3)o2)sc(C(C)=O)c1C	0.3	14.5	12.2	5.9	69.7*	0.9
COc1cccc(-n2cnc3cccc(N)c32)c1	2.3*	36.8	-0.4	-2.8	-125.4	0.6
COc1ccccc1CNC(=O)c1ccc(S(=O)(=O)N(C)C)cc1	0.7	72.7*	25.8	0.5	32.0	0.3
O=C(Cc1ccccc1)NCC(=O)N1CCCCCC1	0.9	23.9	11.5	-10.2	11.3	0.8
CCCCSc1ccc(NC(=O)c2cccnc2)cc1	0.5	22.8	20.8	0.2	49.3	0.8
CCC(Nc1nc(-c2ccccc2)nc2ccccc12)C(=O)O (stereo not drawn)	0.7	2.8	-0.1	-9.6	26.6	1
CCn1c(=O)c2cc(C(=O)Nc3cc(C)on3)sc2c2ccccc21	2.1*	-4.4	-1.8	-1.3	-113.4	1
CCOC(=O)N1CCN(c2c(N3CCc4ccccc4C3)c(=O)c2=O)CC1	0.6	8.8	1.6	-0.6	38.0	0.9
Cc1ccc(OCC(=O)Nc2ccc(F)cc2)cc1	0.6	57.0*	-4.5	4.8	35.5	0.4
COc1ccc2c(c1)CC(C1(O)C(=O)N(C)c3ccccc31)C2=O (stereo not drawn)	0.8	77.4*	7.6	-3.5	21.7	0.2
CCOC(=O)c1c(C)noc1CP(=O)(c1ccccc1)c1ccccc1	.	.	6.1	-3.7	.	.
CCOC(=O)CCC(=O)Nc1ccc(S(=O)(=O)N2CCCC2)cc1	0.8	3.2	5.7	0.3	18.9	1
Cc1nc(CCN2C(=O)c3ccccc3C2=O)n[nH]1	0.9	-1.2	0.9	4.5	5.6	1
SMILES	CYP2C9 activ	CYP2C19 inhib	PostGolgi ctrl	PostGolgi yeast	CYP2C9 inh	CYP2C19 act
c1ccc(-n2nnc3cnccc32)cc1	1	14.3	-3.7	-1.5	0.2	0.9
CCN(CC)S(=O)(=O)c1cccc(C(=O)OCC(=O)N2CC(=O)Nc3ccccc32)c1	0.3	33.5	15.2	5.1	65.5*	0.7
O=C(CSc1nnnn1C1CCCCC1)NCCc1ccccc1	0.9	9.3	-5.4	-4.4	14.9	0.9
CC(/C=N/NC(=O)Cc1cc(=O)[nH][nH]1)=C\c1ccccc1	1	4.2	-7.6	-3.1	2.1	1
CCOC(=O)c1sc2ncnc(OC)c2c1C	0.7	41.5	-6.7	17.2	31.6	0.6
Cc1cc2n(n1)C(c1sccc1C)Nc1ccccc1-2 (stereo not drawn)	0.4	65.9*	8.3	15.2	56.4*	0.3
Cc1ccccc1Nc1nc(-c2sc(NC(=O)c3ccccc3)nc2C)cs1	0.9	55.1*	-2.3	-6.4	10.3	0.4
CC1CCc2nn(CC(=O)NCc3ccc4c(c3)OCO4)cc2C1 (stereo not drawn)	0.6	5.4	2.4	2.1	39.7	0.9
O=C(NC1(C(F)(F)F)NC(=O)N(Cc2cccnc2)C1=O)c1cccs1 (stereo not drawn)	0.6	52.3*	18.2	-1.2	37.3	0.5
COc1ccccc1C(=O)Nc1cc(Cl)ccc1O	0.8	6.9	-2.8	-4.2	15.1	0.9
CCN(CC)C(=O)COc1ccc(CC(=O)O)cc1OC	1	-6.4	13.0	-7.0	2.2	1.1
CCOc1cc(S(=O)(=O)NCc2ccccn2)c(C)cc1C	0.8	58.8*	0.0	-1.5	19.4	0.4
Cn1c2c(c(=O)n(C)c1=O)C(c1cc3c(cc1Br)OCO3)CC(=O)N2 (stereo not drawn)	1	-14.4	-1.3	-1.5	-2.2	1.1
Fc1ccc(COc2ccc(/C=N/n3cnnc3)cc2)cc1	0.1	91.5*	34.9*	10.3	92.4*	0.1
Cc1cccc(C)c1-n1nnnc1C1(Nc2ccccc2)CCCCC1	0.4	61.0*	44.4*	3.6	61.1*	0.4
COC(=O)C1=C(C)NC(=O)CC1c1ccc(F)c(Br)c1 (stereo not drawn)	0.7	50.9*	13.2	-3.2	27.4	0.5
CC(C)NC(=O)NC(=O)CSc1nncn1C	1	-7.5	0.1	-0.5	-3.6	1.1
COc1ccc(OC)c(CN2C(=O)c3ccccc3C2C(=O)NCc2cccnc2)c1 (stereo not drawn)	0.5	56.8*	14.4	-3.6	51.3*	0.4
CCNC(=O)C1CCN(S(=O)(=O)c2ccc(F)cc2)CC1	1.1	3.3	3.7	2.2	-14.2	1
Cc1ccc(N2CCN(CC(O)COC3CCCCC3)CC2)cc1 (stereo not drawn)	1.3	20.1	19.1	10.0	-30.0	0.8
Cc1ccccc1-c1cc(-c2ccccc2O)n[nH]1	0	92.7*	52.1*	-0.3	96.1*	0.1
Cc1cc(C(=O)N/N=C/c2cccc(OC(=O)c3ccco3)c2)n[nH]1	0.8	-4.4	18.0	7.9	15.6	1
COc1ccc(C2C(C#N)=C(N)OC3=C2C(=O)CCC3)cc1Cn1nc(C)c([N+](=O)[O-])c1C (stereo not drawn)	0.6	24.6	4.7	8.9	44.2	0.8
COC(=O)c1ccccc1NC(=O)CSc1nc(N)cc(N)n1	0.9	34.3	0.7	-3.5	5.6	0.7
Cn1c(NC(=O)c2ccccc2)c(-c2cccs2)c(=O)c2ccccc21	0.2	-15.0	25.2	0.3	83.8*	1.1
